Results reported in the supplement of paper PMC3334620.
Over roughly 33,000 sequences, “E-score (-0.5 to 0.5)” has its median near -0.043; the highest 2% begin near 0.37. The sample holds the highest values, similar sequences and a random draw of the others, so the mix is not that of the screen.

target: T1, Upc2 (UniProt Q12151); test: PBM E-score (8-mer binding enrichment) (E-score (-0.5 to 0.5)); higher = stronger / more preferred TF binding; conditions: protein concentration: 200 nM; construct: GST-full length
T1 sequence: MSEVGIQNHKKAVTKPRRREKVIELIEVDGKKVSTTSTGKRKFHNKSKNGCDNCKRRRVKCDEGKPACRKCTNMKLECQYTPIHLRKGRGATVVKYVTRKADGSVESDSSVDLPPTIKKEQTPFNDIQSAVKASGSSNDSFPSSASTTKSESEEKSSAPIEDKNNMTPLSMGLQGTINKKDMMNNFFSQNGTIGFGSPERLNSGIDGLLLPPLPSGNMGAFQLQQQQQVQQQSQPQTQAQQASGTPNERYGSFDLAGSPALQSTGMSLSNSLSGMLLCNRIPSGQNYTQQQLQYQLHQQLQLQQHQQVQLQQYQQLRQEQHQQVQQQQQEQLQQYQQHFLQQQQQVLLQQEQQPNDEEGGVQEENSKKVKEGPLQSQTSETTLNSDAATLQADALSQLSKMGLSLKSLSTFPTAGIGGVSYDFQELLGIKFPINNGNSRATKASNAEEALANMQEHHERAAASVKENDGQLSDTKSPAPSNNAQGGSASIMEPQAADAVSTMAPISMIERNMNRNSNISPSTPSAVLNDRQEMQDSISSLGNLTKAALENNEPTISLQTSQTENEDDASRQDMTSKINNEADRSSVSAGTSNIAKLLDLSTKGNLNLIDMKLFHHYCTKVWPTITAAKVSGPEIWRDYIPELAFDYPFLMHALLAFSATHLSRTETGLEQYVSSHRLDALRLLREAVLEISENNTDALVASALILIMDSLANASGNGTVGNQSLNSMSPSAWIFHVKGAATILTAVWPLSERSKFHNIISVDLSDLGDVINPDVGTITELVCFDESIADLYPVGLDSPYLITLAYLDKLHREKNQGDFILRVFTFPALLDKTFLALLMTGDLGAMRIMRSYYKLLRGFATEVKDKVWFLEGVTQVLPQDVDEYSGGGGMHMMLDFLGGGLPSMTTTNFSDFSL
In short: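 Yeast transcription factors carrying a GST tag, as full-length proteins or DNA-binding domains, were produced by PURExpress in vitro transcription/translation. About 100-200 nM protein was applied to universal all-10-mer Agilent arrays, double-stranded by primer extension on fresh or once-stripped slides. Bound protein was detected with fluorescent anti-GST, and scans were normalised with masliner. The Universal PBM Analysis Suite gave each ungapped eight-base word, pooled with its reverse complement, an E-score, a modified Wilcoxon-Mann-Whitney statistic.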

Compared with AGGCGTGA, CGGAAGTA is higher in “PBM E-score” value: -0.00507 for the first, 0.0369 for the second.

Going from AACCACAA to GTGAATAA, the “PBM E-score” value rises from -0.077 to -0.0516.

Compared with ACAACTAC, GCGAAAAA is higher in “PBM E-score” value: -0.129 for the first, 0.148 for the second.

Compared with GACTTAAC, CTGAAGAA is lower in “PBM E-score” value: 0.00959 for the first, -0.299 for the second.

Going from CCCATCGG to AGCAAGCT, the “PBM E-score” value falls from 0.0976 to -0.253.

First: CGTAAGAG
Second: ACGCCATC
The “PBM E-score” value of the first is higher: 0.316 for the first, -0.0963 for the second.

Compared with GCAAACAC, CGTTCCCC is higher in “PBM E-score” value: -0.00637 for the first, 0.333 for the second.

Going from CGTTCCCA to GGTTCCCA, the “PBM E-score” value falls from 0.373 to -0.0861.

Compared with TACGTATA, AACGTATC is lower in “PBM E-score” value: 0.423 for the first, 0.142 for the second.

Compared with GACGTAGC, CACGTATA is higher in “PBM E-score” value: 0.0263 for the first, 0.433 for the second.

Going from GACGTATA to TACGTACA, the “PBM E-score” value falls from 0.424 to 0.341.

First: TACGTAGA
Second: AACGTATT
The “PBM E-score” value of the first is lower: 0.18 for the first, 0.212 for the second.

Going from CACGTATC to CACGTATG, the “PBM E-score” value rises from 0.132 to 0.236.

Compared with AACGTATA, GACGTATC is lower in “PBM E-score” value: 0.443 for the first, 0.156 for the second.

First: CGCAAATA
Second: AACAGGTC
The “PBM E-score” value of the first is higher: 0.0612 for the first, 0.056 for the second.

Compared with TGAAAAAA, ACACCGAG is lower in “PBM E-score” value: 0.0284 for the first, -0.024 for the second.

Compared with AACATTGT, GCCGTGCA is lower in “PBM E-score” value: 0.0538 for the first, -0.291 for the second.

Going from CACGTACA to GCCGTACA, the “PBM E-score” value rises from 0.272 to 0.4.

Compared with ACCGTAGG, CCCGTACC is higher in “PBM E-score” value: -0.135 for the first, 0.383 for the second.

Going from CCCGTACA to GCGGTACA, the “PBM E-score” value falls from 0.398 to -0.0545.

First: CCCGTAGC
Second: ACCGTACG
The “PBM E-score” value of the first is lower: 0.0891 for the first, 0.383 for the second.

Going from ACCGTAAT to CCAGTACC, the “PBM E-score” value falls from 0.0464 to 0.0225.

First: CCAGTACA
Second: ATCGACAA
The “PBM E-score” value of the first is lower: -0.157 for the first, 0.0687 for the second.

Compared with AACATCAT, AAAAGCTG is higher in “PBM E-score” value: -0.094 for the first, 0.0411 for the second.

Going from ACACACTC to TTCAGCAA, the “PBM E-score” value falls from -0.042 to -0.0506.

First: CTCTCCAA
Second: ACTCGACC
The “PBM E-score” value of the first is lower: -0.0403 for the first, -0.0381 for the second.

Going from TCCGTAGA to TGCGTACA, the “PBM E-score” value rises from -0.0263 to 0.318.

First: CCCGTAGG
Second: AGCGTACG
The “PBM E-score” value of the first is lower: -0.0508 for the first, 0.354 for the second.

Going from CGCGTACA to CGCGTACG, the “PBM E-score” value rises from 0.35 to 0.4.

First: GCCGTACC
Second: TCCGTACA
The “PBM E-score” value of the first is lower: 0.379 for the first, 0.406 for the second.

Going from GCCGTAGC to CCCGTAAG, the “PBM E-score” value rises from 0.0955 to 0.208.

Compared with CCCGTACG, ACCGTACC is lower in “PBM E-score” value: 0.393 for the first, 0.366 for the second.

First: AAGCTCAC
Second: AAGAAGGC
The “PBM E-score” value of the first is higher: -0.0662 for the first, -0.216 for the second.

Going from ATCAGTGC to CTTAGGCA, the “PBM E-score” value falls from -0.0682 to -0.361.

Going from ATTTCAGG to ATCGATAG, the “PBM E-score” value rises from -0.0274 to -0.0178.

Going from TAAATTGA to CGTGCATA, the “PBM E-score” value falls from -0.0257 to -0.0557.

Compared with GCCCTTTA, ACCGTACA is higher in “PBM E-score” value: -0.0758 for the first, 0.39 for the second.

Compared with ACCGTACT, ACTGTACA is lower in “PBM E-score” value: 0.214 for the first, 0.133 for the second.

Going from AAGCGGCT to ACCGCTAC, the “PBM E-score” value rises from -0.0364 to 0.14.

Going from CGGCCGTC to CGGCCGTA, the “PBM E-score” value rises from -0.0655 to 0.378.

Compared with GAACCGTA, GCACCGTA is higher in “PBM E-score” value: 0.269 for the first, 0.371 for the second.

First: ACACCGTA
Second: AGACCGTA
The “PBM E-score” value of the first is higher: 0.321 for the first, 0.287 for the second.

First: CCACCGAA
Second: CCACCGTA
The “PBM E-score” value of the first is lower: -0.00574 for the first, 0.399 for the second.

Going from CGACCGTC to CCACCGTC, the “PBM E-score” value falls from -0.0557 to -0.227.

First: AGGCCGTA
Second: CGACCGTA
The “PBM E-score” value of the first is lower: 0.355 for the first, 0.373 for the second.

Compared with AAAGATTC, CCAAGAAG is lower in “PBM E-score” value: 0.0374 for the first, -0.227 for the second.

Compared with ATGCGTGC, CAGTCGCC is lower in “PBM E-score” value: 0.03 for the first, -0.196 for the second.

Compared with ATTTGCTG, CGTACACC is higher in “PBM E-score” value: 0.0559 for the first, 0.382 for the second.

First: AGTACACG
Second: AGTACACA
The “PBM E-score” value of the first is higher: 0.198 for the first, 0.143 for the second.

First: AGTACACC
Second: GGTACACA
The “PBM E-score” value of the first is higher: 0.0771 for the first, -0.235 for the second.

Going from CGTACACA to GGTACACC, the “PBM E-score” value falls from 0.418 to 0.0641.

Going from CGTACACG to TGTACACA, the “PBM E-score” value falls from 0.423 to 0.0892.

Going from GATGAGGA to CCTGCAAA, the “PBM E-score” value falls from -0.0777 to -0.0886.

Going from GCAATTAC to AGGGTCCC, the “PBM E-score” value falls from -0.0538 to -0.229.

Going from ACGAGTCA to ACGAGTAA, the “PBM E-score” value rises from 0.249 to 0.348.

Compared with ACGAGTGC, ACGAGTAG is lower in “PBM E-score” value: 0.377 for the first, 0.368 for the second.

Compared with CCGAGTGC, ACGAGTAC is higher in “PBM E-score” value: -0.0549 for the first, 0.419 for the second.

Compared with ACGAGTCG, ACGAGTCT is lower in “PBM E-score” value: 0.384 for the first, 0.293 for the second.

Going from CCGAGTAC to GCGAGTAC, the “PBM E-score” value rises from 0.196 to 0.204.

Compared with ACGAGTGG, ACGAGTAT is higher in “PBM E-score” value: 0.295 for the first, 0.376 for the second.

Going from CGCTGGGA to AAAGTGTT, the “PBM E-score” value rises from -0.0151 to 0.0836.

Compared with ATCGTCCG, CGACGATA is higher in “PBM E-score” value: -0.101 for the first, 0.169 for the second.

Going from CGGTAAAC to AAAGGTGG, the “PBM E-score” value falls from 0.206 to -0.0797.

Compared with AGCTTTAC, GTGGATAA is lower in “PBM E-score” value: 0.192 for the first, -0.151 for the second.

First: ACAGTAGC
Second: AAAATAGG
The “PBM E-score” value of the first is higher: -0.0133 for the first, -0.0506 for the second.

Compared with AGCGTTTC, CTCGTTGC is higher in “PBM E-score” value: 0.0667 for the first, 0.356 for the second.

Going from ATAGTTTG to ATAGTTTC, the “PBM E-score” value falls from -0.0286 to -0.0466.

Going from CGCGTTTC to ATCGTTTC, the “PBM E-score” value rises from 0.0838 to 0.401.

Going from ATCGTTTG to AGCGTTTG, the “PBM E-score” value falls from 0.452 to 0.149.

Compared with CTCGTTTC, GTCTGGAA is lower in “PBM E-score” value: 0.452 for the first, -0.122 for the second.

Going from GAAATTCC to GACCCGAA, the “PBM E-score” value rises from -0.186 to -0.0162.

Going from CCTGCGCG to CGGGCCAA, the “PBM E-score” value falls from -0.0152 to -0.307.

Going from AGCAGAGG to GCAAGCGA, the “PBM E-score” value rises from -0.293 to 0.174.

Going from AACACCTT to ACGTTCAA, the “PBM E-score” value rises from 0.0752 to 0.238.

First: TCGTTCCA
Second: GCGTTCCA
The “PBM E-score” value of the first is higher: 0.46 for the first, 0.11 for the second.

Compared with ACGTTTCA, TCGTTCAA is higher in “PBM E-score” value: 0.116 for the first, 0.459 for the second.

First: ACGTTCCC
Second: GCGTTCCC
The “PBM E-score” value of the first is higher: 0.0935 for the first, 0.0703 for the second.

Compared with TCGTTTCA, GCGTTTCA is lower in “PBM E-score” value: 0.406 for the first, -0.0903 for the second.

Compared with CCGTTCCC, GCGTTCAA is lower in “PBM E-score” value: 0.385 for the first, 0.173 for the second.

Going from ACGTTCCA to AGTCTTTA, the “PBM E-score” value falls from 0.116 to -0.0445.

Compared with AGACTGCG, GCGAATTA is higher in “PBM E-score” value: -0.17 for the first, 0.179 for the second.

First: GGATGGAA
Second: CGGGCATC
The “PBM E-score” value of the first is lower: -0.0401 for the first, 0.0742 for the second.

Going from GCCGCGTA to AGCCGAAG, the “PBM E-score” value falls from 0.271 to -0.185.

First: CTACAAGA
Second: CTTCGTCC
The “PBM E-score” value of the first is higher: -0.194 for the first, -0.316 for the second.

Going from CTTCGTGA to CTTCGTCA, the “PBM E-score” value falls from 0.112 to -0.0302.

Going from ATTCGTGC to ATTCGTAC, the “PBM E-score” value rises from -0.094 to 0.452.
